Test results from PubChem BioAssay (NCI).
Where “and” joins values, the source holds several entries; their conditions need not be identical. Identical values can stand only once. This is part of a sample that, as a whole, favours compounds with a hit. Of some 83,000 tested, about 20% had one in any assay.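 Interpretation: 100, growth as untreated; towards 0, rising growth inhibition; 0, no net growth; 0 to -100, cell death. Compounds scoring below 10 were considered active.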 Calls of active or inactive are those of the source.

What was measured:
Test in all cases: NCI-60 one-dose screen, 48 h (100 = growth as untreated, 0 = no growth, -100 = all killed)
Details in all cases: 10 µM unless noted
SK-MEL-2 melanoma = system: SK-MEL-2 melanoma
EKVX NSCLC = system: EKVX NSCLC
SN12C renal = system: SN12C renal
UO-31 renal = system: UO-31 renal
TK-10 renal = system: TK-10 renal
ACHN renal = system: ACHN renal
CAKI-1 renal = system: CAKI-1 renal
A498 renal = system: A498 renal
CCRF-CEM leukemia = system: CCRF-CEM leukemia
MOLT-4 leukemia = system: MOLT-4 leukemia
SR leukemia = system: SR leukemia
RPMI-8226 leukemia = system: RPMI-8226 leukemia
OVCAR-8 ovarian = system: OVCAR-8 ovarian
OVCAR-5 ovarian = system: OVCAR-5 ovarian
OVCAR-4 ovarian = system: OVCAR-4 ovarian
SK-OV-3 ovarian = system: SK-OV-3 ovarian
IGROV1 ovarian = system: IGROV1 ovarian
OVCAR-3 ovarian = system: OVCAR-3 ovarian
HS 578T breast = system: HS 578T breast
NCI/ADR-RES ovarian = system: NCI/ADR-RES ovarian

Compound	growth (SK-MEL-2 melanoma)	growth (EKVX NSCLC)	growth (SN12C renal)	growth (UO-31 renal)	growth (TK-10 renal)	growth (ACHN renal)	growth (CAKI-1 renal)	growth (A498 renal)	growth (CCRF-CEM leukemia)	growth (MOLT-4 leukemia)	growth (SR leukemia)	growth (RPMI-8226 leukemia)	growth (OVCAR-8 ovarian)	growth (OVCAR-5 ovarian)	growth (OVCAR-4 ovarian)	growth (SK-OV-3 ovarian)	growth (IGROV1 ovarian)	growth (OVCAR-3 ovarian)	growth (HS 578T breast)	growth (NCI/ADR-RES ovarian)
Cn1c(=O)c2[nH]c(CCCCCCCCc3nc4ccccc4[nH]3)nc2n(C)c1=O	79.3% (inactive) and 107% (inactive)	42% (inactive) and 55.1% (inactive)	81.2% (inactive) and 68% (inactive)	73.9% (inactive) and 74.9% (inactive)	84% (inactive) and 90.3% (inactive)	61.1% (inactive) and 69% (inactive)	49.7% (inactive) and 57.9% (inactive)	55.7% (inactive) and 78.8% (inactive)	69.6% (inactive) and 66.4% (inactive)	41% (inactive) and 41.7% (inactive)	43.5% (inactive) and 45.4% (inactive)	52.2% (inactive)	58.9% (inactive) and 69.2% (inactive)	106% (inactive) and 91.2% (inactive)	23.5% (inactive) and 50.2% (inactive)	95.4% (inactive) and 94% (inactive)	100% (inactive) and 85.9% (inactive)	88.1% (inactive) and 66.6% (inactive)	109% (inactive) and 85.6% (inactive)	87.6% (inactive) and 94.4% (inactive)
NC(=S)NN=C1CCC(C2CCCCC2)CC1 (stereo not given)	96% (inactive) and 90.2% (inactive)	78.9% (inactive) and 82.6% (inactive)	82.3% (inactive) and 82.5% (inactive)	69.3% (inactive) and 45.9% (inactive)	113% (inactive) and 104% (inactive)	100% (inactive) and 98.8% (inactive)	81.9% (inactive) and 96.2% (inactive)	88.2% (inactive)	81.1% (inactive) and 92% (inactive)	81.4% (inactive) and 73.3% (inactive)	125% (inactive)	67.1% (inactive) and 74.9% (inactive)	100% (inactive) and 98.8% (inactive)	110% (inactive) and 93.3% (inactive)	33.8% (inactive)	100% (inactive) and 101% (inactive)	98.2% (inactive) and 89.4% (inactive)	83.9% (inactive) and 85.7% (inactive)	79.3% (inactive) and 109% (inactive)	96.8% (inactive) and 102% (inactive)
CN(Cc1ccccc1)Cc1ccccc1	104% (inactive)	102% (inactive)	101% (inactive)	93% (inactive)	88.2% (inactive)	108% (inactive)	93.9% (inactive)	114% (inactive)	115% (inactive)	122% (inactive)	105% (inactive)	110% (inactive)	117% (inactive)	103% (inactive)	113% (inactive)	113% (inactive)	99.4% (inactive)	106% (inactive)	108% (inactive)	102% (inactive)
Nc1cc2c(cc1N)-c1ccccc1C2	86.3% (inactive) and 111% (inactive)	67.1% (inactive) and 68% (inactive)	75.7% (inactive) and 101% (inactive)	58.8% (inactive) and 73.1% (inactive)	108% (inactive)	82.6% (inactive) and 88.3% (inactive)	56.8% (inactive) and 79.8% (inactive)	88.2% (inactive) and 103% (inactive)	18.9% (inactive) and 30.8% (inactive)	57.3% (inactive) and 79.8% (inactive)	71.1% (inactive) and 90.7% (inactive)	41.3% (inactive) and 61% (inactive)	88.9% (inactive) and 89.5% (inactive)	122% (inactive) and 109% (inactive)	99.5% (inactive) and 107% (inactive)	96.9% (inactive) and 95.1% (inactive)	58.3% (inactive) and 79.2% (inactive)	98.6% (inactive) and 97.7% (inactive)	104% (inactive)	89.4% (inactive) and 90.2% (inactive)
CCCCOc1cc(C(=O)NCCN(CC)CC)c2ccccc2n1	120% (inactive) and 99.6% (inactive)	74.9% (inactive)	86.7% (inactive) and 93.5% (inactive)	59.1% (inactive) and 78% (inactive)	100% (inactive)	90.1% (inactive) and 99.7% (inactive)	73.6% (inactive) and 92.8% (inactive)	81.1% (inactive) and 95.4% (inactive)	89.4% (inactive)	98% (inactive) and 101% (inactive)	101% (inactive) and 93% (inactive)	85.4% (inactive) and 93.6% (inactive)	92.9% (inactive) and 81.8% (inactive)	91.4% (inactive) and 97.6% (inactive)	94.2% (inactive) and 101% (inactive)	112% (inactive) and 92.8% (inactive)	102% (inactive) and 111% (inactive)	114% (inactive) and 101% (inactive)	92.3% (inactive) and 128% (inactive)	92.2% (inactive) and 99.3% (inactive)
NC(=O)NO	110% (inactive) and 94.1% (inactive)	98.9% (inactive) and 59.5% (inactive)	104% (inactive) and 71.5% (inactive)	87.8% (inactive) and 48.8% (inactive)	113% (inactive) and 85% (inactive)	96.9% (inactive) and 67.5% (inactive)	83.9% (inactive) and 77.2% (inactive)	104% (inactive) and -7.21% (active)	82.2% (inactive) and 68% (inactive)	95.9% (inactive) and 75.1% (inactive)	54.6% (inactive)	98.8% (inactive) and 42.1% (inactive)	99.8% (inactive)	108% (inactive) and 45.8% (inactive)	105% (inactive) and 59.5% (inactive)	107% (inactive) and 56.4% (inactive)	104% (inactive) and 47% (inactive)	110% (inactive) and 70.1% (inactive)	109% (inactive) and -24.6% (active)	99.4% (inactive) and 87.4% (inactive)
CCOc1ccc(Nc2c3ccccc3nc3ccccc23)cc1	104% (inactive) and 34% (inactive) and 72.1% (inactive)	42.8% (inactive) and 42.1% (inactive)	81.8% (inactive) and 20.6% (inactive) and 27.6% (inactive)	62.8% (inactive) and 0.768% (active) and 1.99% (active)	93.3% (inactive) and 35.1% (inactive) and 32.7% (inactive)	84.9% (inactive) and -30.4% (active) and 6.25% (active)	91.3% (inactive) and 6.56% (active) and -17% (active)	73.5% (inactive) and 35.5% (inactive) and 72.8% (inactive)	99.8% (inactive) and 12.4% (inactive) and 4.91% (active)	89.9% (inactive) and -2.2% (active) and -10.9% (active)	81.6% (inactive) and 7.88% (active) and -40.6% (active)	81.3% (inactive) and 18% (inactive) and -19.7% (active)	83.6% (inactive) and 22.9% (inactive) and 36.9% (inactive)	90.8% (inactive) and 29.4% (inactive) and 47.8% (inactive)	90.9% (inactive) and 36.4% (inactive) and 37.9% (inactive)	96.6% (inactive) and 30.7% (inactive) and 40.5% (inactive)	92.1% (inactive) and 20.4% (inactive) and 16.5% (inactive)	96.5% (inactive) and 17.9% (inactive) and 35.1% (inactive)	88.5% (inactive) and 60.2% (inactive) and 61.7% (inactive)	82.8% (inactive) and 22.6% (inactive) and 16.8% (inactive)
COc1cc(-c2nccc3cc4c(cc23)OCO4)cc(OC)c1OC	9.15% (active)	68.4% (inactive) and 63.5% (inactive)	39% (inactive) and 47.3% (inactive)	50.8% (inactive) and 44.4% (inactive)	44.9% (inactive) and 28.9% (inactive)	36.2% (inactive) and 40.2% (inactive)	20% (inactive) and 30.8% (inactive)	41.3% (inactive) and 20.1% (inactive)	34.2% (inactive) and 34.4% (inactive)	39.4% (inactive) and 17.7% (inactive)	18.5% (inactive) and 35.6% (inactive)	37.5% (inactive)	48.9% (inactive) and 35.2% (inactive)	66.4% (inactive) and 73.5% (inactive)	79.2% (inactive) and 69% (inactive)	23.7% (inactive) and 9.08% (active)	45.8% (inactive) and 37.7% (inactive)	-9.95% (active) and -25.2% (active)	18.7% (inactive) and 53.8% (inactive)	-3.6% (active) and 8.92% (active)
CNc1ccc2nc3ccc(=[N+](C)C)cc-3sc2c1	4.78% (active) and 4.79% (active)	40.9% (inactive) and 44.1% (inactive)	-22% (active) and -62.5% (active)	26.7% (inactive) and 33.7% (inactive)	-3.64% (active) and 17.3% (inactive)	14.6% (inactive) and -27.6% (active)	11.2% (inactive) and 4.64% (active)	57.8% (inactive) and 49.1% (inactive)	9.67% (active) and 11.8% (inactive)	-8.79% (active) and 12.2% (inactive)	20.3% (inactive) and 28.5% (inactive)	21.3% (inactive) and 8.61% (active)	-15.7% (active) and -26.8% (active)	-8.49% (active) and -6.9% (active)	-14.7% (active)	35.2% (inactive) and 18.6% (inactive)	3.81% (active) and -25.6% (active)	-7.57% (active) and -9.51% (active)	-15% (active) and 20.2% (inactive)	2.25% (active) and 1.64% (active)
